Several values for one entry are separate records, joined by “and”; a condition that tells them apart may be missing. Equal values may be shown once. The panel holds about 83,000 compounds, 20% with a hit somewhere; the sample as a whole holds those more often.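 Values shown are percent growth following 48 h exposure of cells in 96-well plates to a single concentration of compound; below 10 was considered active.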 Activity calls are given as the source filed them.
System: MDA-MB-468 breast
Test: NCI-60 one-dose screen, 48 h (100 = growth as untreated, 0 = no growth, -100 = all killed)
Details: 10 µM unless noted

Compound | growth
CC1CCC(C)(C)c2ccccc21 (stereo not given) | 99.6% (inactive)
O=[N+]([O-])c1ccc(C2CC(c3ccccc3)=Nc3ccccc3S2)cc1 (stereo not given) | 77.7% (inactive)
Cc1nc(Nc2nc3ccccc3o2)nc(-c2cccc([N+](=O)[O-])c2)c1C(=O)Nc1ccc(F)c(Cl)c1 | -2.01% (active)
O=C(OCc1ccc2cccc(O)c2n1)N1CCN(C(=O)c2cc3cc(F)ccc3[nH]2)CC1 | -59.2% (active)
CCOc1cc(/C=N\NC(=O)C[N+](C)(C)C)ccc1O | 123% (inactive)
Cc1cccnc1NC(=S)Nc1ncccc1C | 71.9% (inactive)
COC(=O)c1cc(=O)nc(N/N=C/c2ccccc2O)s1 | 98% (inactive)
O=c1ccn(Cc2cn(-c3c4ccccc4nc4ccccc34)nn2)c(=O)[nH]1 | -50.8% (active)
CN(C)C1=NCCN1 | 108% (inactive)
CN(C)c1ccc(C(=C2C=CC(=[N+](C)C)C=C2)c2ccccc2Cl)cc1 | -57.8% (active) and -84.2% (active)
CCCCCC(C)c1ccc(O)c(C)c1 (stereo not given) | 101% (inactive)
CCOC(=O)c1cc(C(=O)c2ccc(OC)c(OC)c2)n2ccc(-c3ccccn3)cc12 | 74.9% (inactive)
O=C1[C@H]2Cc3c([nH]c4ccccc34)[C@@H](c3ccc(Br)cc3)N2C(=O)CN1C1CCN(CC2CCCCC2)CC1 | -84.6% (active)
COc1cc(/C=C/C(=O)c2ccccc2)cc(OC)c1OC | 64.7% (inactive)
CCCCCCCCn1ccc2cc(NC(=O)Cn3cc(CN4CCOCC4)nn3)ccc21 | 88.2% (inactive)
NC(=S)NS(=O)(=O)c1ccc(N)cc1 | 96.5% (inactive)
Cc1cn(C2CCCCO2)c(=O)nc1NO (stereo not given) | 65% (inactive)
S=c1cnc2ccccc2[nH]1 | 108% (inactive)
Cc1ccc(N2C(=O)c3cccc4c(N)c(S(=O)(=O)O)cc(c34)C2=O)cc1 | 113% (inactive)
Cc1ccccc1OC(=O)c1cccc(Cl)c1 | 107% (inactive)

Compound | growth
Cc1nc2ccc(Cl)cn2c1-c1nnc(SCc2ccc([N+](=O)[O-])cc2)o1 | 48.9% (inactive)
CCN1CCN(Cc2ccc(Cc3ncc(F)c(-c4cc(F)c5nc(C)n(C(C)C)c5c4)n3)nc2)CC1 | 80.6% (inactive)
O=C(CCN1CCCC1)c1ccc([N+](=O)[O-])cc1 | 85.3% (inactive)
O=C1Nc2ccccc2C1=NC1CCCCC1 | 102% (inactive)
NCCOc1ncccc1/C=C1\c2ccccc2-c2ccc(F)cc21 | -24.1% (active)
Oc1c(CN2CCCCC2)ccc2cccnc12 | 72.3% (inactive) and 81.8% (inactive)
O=c1[nH]ccc2nc(N3CCC(O)CC3)nc(Nc3ccc(N4CCOCC4)cc3)c12 | 159% (inactive)
COc1ccccc1/C=C\C(=O)c1ccccc1 | 82.7% (inactive)
Cc1cn(-c2cc(NC(=O)c3ccc(C)c(Nc4nccc(-c5cnccn5)n4)c3)cc(C(F)(F)F)c2)cn1 | 103% (inactive)
Cc1nn(-c2ccc(Cl)cc2)c2ncnc(N/N=C/c3ccccc3O)c12 | -30.8% (active) and -12.1% (active)
Cc1ccc(S(=O)(=O)c2ccc3[nH]c(=O)[nH]c(=O)c3c2)cc1 | 102% (inactive)
Cc1cc(C)cc(C(=O)Nc2cccc(C#Cc3cccc4[nH]nc(N)c34)c2)c1 | 43% (inactive)
COc1ccc(-c2c(N)n[nH]c2-c2cc(OC)c3c(c2)OCCO3)cc1 | 71.7% (inactive)
CCN(CC)CC#CCOC(=O)[C@]1(C)CCC[C@]2(C)[C@H]3C[C@H]4C(C(C)C)=C[C@]3(CC[C@H]21)[C@@H]1C(=O)CCC(=O)[C@@H]14 | 11% (inactive)
Nc1ccccc1NC(=O)CCCCC(=O)Nc1ccc2c(c1)/C(=C/c1ccc[nH]1)C(=O)N2 | 50.4% (inactive)
COc1cccc(O)c1O | 86.7% (inactive)
CCOC(=O)CCC(=O)O[C@H]1[C@H](O[C@@H]2[C@@H](C)[C@H](O[C@H]3C[C@@](C)(OC)[C@@H](O)[C@H](C)O3)[C@@H](C)C(=O)O[C@H](CC)[C@@](C)(O)[C@H](O)[C@@H](C)C(=O)[C@H](C)C[C@@]2(C)O)O[C@H](C)C[C@@H]1N(C)C | 109% (inactive)
O=C(OCc1ccccc1)n1nnc2ccccc21 | 107% (inactive)
CC1(C)CC(=O)c2c(ccc(C(=O)C[C@@H](N)CO)c2N)O1 | 5.3% (active)
O=C(O)c1ccc(-c2ccc(/C=N/Nc3nc(Nc4ccccc4)nc(N4CCCCC4)n3)o2)cc1 | 92.1% (inactive)

Reference: PubChem BioAssay (NCI)
